From PubChem BioAssay (NCI)
About 83,000 compounds went through this panel and 20% of them were active in at least one assay; those are over-represented in the sample as a whole.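 In brief: 96-well plates, 48 h treatment, single concentration, percent growth endpoint.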 Unmarked numbers belong to inactive results. Activity calls are given as the source filed them. Rule for the calls: active = growth percent below 10; inactive = the rest.

Tests used:
Experiment in all cases: NCI-60 one-dose screen, 48 h (100 = growth as untreated, 0 = no growth, -100 = all killed)
Details in all cases: 10 µM unless noted
SR leukemia = test system: SR leukemia
RPMI-8226 leukemia = test system: RPMI-8226 leukemia
OVCAR-8 ovarian = test system: OVCAR-8 ovarian
OVCAR-5 ovarian = test system: OVCAR-5 ovarian
OVCAR-4 ovarian = test system: OVCAR-4 ovarian
SK-OV-3 ovarian = test system: SK-OV-3 ovarian
IGROV1 ovarian = test system: IGROV1 ovarian
OVCAR-3 ovarian = test system: OVCAR-3 ovarian
HS 578T breast = test system: HS 578T breast
NCI/ADR-RES ovarian = test system: NCI/ADR-RES ovarian
T-47D breast = test system: T-47D breast
BT-549 breast = test system: BT-549 breast
MDA-MB-435 melanoma = test system: MDA-MB-435 melanoma
SW-620 colon = test system: SW-620 colon
HCT-116 colon = test system: HCT-116 colon
HCC-2998 colon = test system: HCC-2998 colon
KM12 colon = test system: KM12 colon
MCF7 breast = test system: MCF7 breast

Row | Compound | growth (SR leukemia) | growth (RPMI-8226 leukemia) | growth (OVCAR-8 ovarian) | growth (OVCAR-5 ovarian) | growth (OVCAR-4 ovarian) | growth (SK-OV-3 ovarian) | growth (IGROV1 ovarian) | growth (OVCAR-3 ovarian) | growth (HS 578T breast) | growth (NCI/ADR-RES ovarian) | growth (T-47D breast) | growth (BT-549 breast) | growth (MDA-MB-435 melanoma) | growth (SW-620 colon) | growth (HCT-116 colon) | growth (HCC-2998 colon) | growth (KM12 colon) | growth (MCF7 breast) [%]
1 | O=c1c2cnn(-c3ccccc3)c2n2c(CN3CCOCC3)nnc2n1-c1ccccc1 | 104% | 102% | 100% | 114% | 104% | 88.2% | 109% | 105% | 107% | 98.8% | 81.9% | 75.2% | 112% | 110% | 78.8% | 104% |  | 
2 | CC(=O)N1N=C(c2ccc(Nc3nc(Nc4ccccc4)nc(Nc4ccccc4)n3)cc2)CC1c1cccc([N+](=O)[O-])c1 (stereo not drawn) | 83.8% | 68% | 92.6% | 87.6% | 91.2% | 103% | 79.4% | 98.1% | 88.6% | 94.7% | 66.4% | 111% | 96.1% | 94.9% | 95.5% | 103% | 129% | 
3 | COCCOc1cc2ncnc(N3CCN(c4ncc(S(=O)(=O)N5CCCCC5)cn4)CC3)c2cc1OCCOC | 72.9% | 90.2% | 97% | 114% | 105% | 123% | 99.2% | 114% | 114% | 97.6% | 87% | 105% | 105% | 109% | 100% | 99.3% | 97.6% | 
4 | COc1ccc(OC)c(-c2nc(SCC(=O)c3ccc(C#N)cc3)[nH]c(=O)c2C#N)c1 | 97.3% | 114% | 99.3% | 89.5% | 106% | 78% | 96.4% | 89.4% | 102% | 97.4% | 117% | 99.4% | 100% | 98.6% | 95% | 95.9% | 91.8% | 
5 | Cc1cccc(/C=C2\CN(C(=O)OC(C)(C)C)C/C(=C\c3cccc(C)c3)C2=O)c1 | 6.54% (active) | -7.31% (active) | 85.4% | 109% | 89.2% | 93.3% | 90.4% | 97.5% | 96.7% | 88% | 87.8% | 105% | 93.1% | 7.71% (active) | 11.2% | 103% | 74.1% | 
6 | COc1ccc(NC(=O)c2sc3nc(C)c(C(=O)/C=C/c4ccccc4)cc3c2N)cc1 | 14.7% | -24.4% (active) | 8.59% (active) | 63.5% | 52.3% | 103% | 17% | 0.065% (active) | 34% | 15.5% | 57.7% | 50% | 15.7% | 2.56% (active) | 12.3% |  | 18.7% | 14.9
7 | CCCCCCCCCCCCCCCCOCCCOP(=O)(O)C1CCCN(O)C1=O (stereo not drawn) | 7.77% (active) | 10.9% | 23.8% | 20% | 16.5% | 34.4% | -2.28% (active) | 17.3% | 83.1% | 8.85% (active) | 43.2% | 32.2% | 14.3% |  | 14.5% | 3.73% (active) |  | 18.5
8 | CCOC(=O)n1cc(-c2nonc2-c2cn(C(=O)OCC)c3ccc(Br)cc23)c2ccccc21 | 78.4% | 88.9% | 85.6% | 64.4% | 79.1% | 79.8% | 52.6% | 79.1% | 87% | 86.5% | 52.9% | 98.3% | 99.9% | 85.8% | 62.7% | 86.9% | 72.7% | 
9 | O=C(/C=C/c1cccc(Cl)c1)c1cccc(OCCCOc2cccc(C(=O)/C=C/c3cccc(Cl)c3)c2)c1 | 37.1% | -8.65% (active) | 98.2% | 113% | 102% | 107% | 92.7% | 102% | 105% | 99.6% | 90.4% | 90.2% | 102% | 90.7% | 37% | 109% | 96.8% | 
10 | COc1ccc(/C=C/C(=O)c2cccc(OCCCCOc3cccc(C(=O)/C=C/c4ccc(OC)c(OC)c4)c3)c2)cc1OC | 69.4% | 35.6% | 68.3% | 102% | 32.9% | 89.6% | 75.2% | 80.9% | 78.4% | 78.1% | 43.3% | 60.7% | 75.5% | 89.5% | 58.6% |  | 79.1% | 44.3
11 | Cc1[nH]c(=O)[nH]c(=O)c1Br | 77.6% | 111% | 95.2% | 114% | 117% | 115% | 147% | 124% | 104% | 97.8% | 108% | 108% | 102% | 102% | 106% |  | 108% | 95.6
12 | O=C(CSC(=S)n1cnnc1)NC(=O)c1ccccc1 | 85.3% | 100% | 115% | 100% | 100% | 105% | 108% | 96.7% | 103% | 99.7% | 100% | 102% | 113% | 103% | 112% | 104% | 103% | 
13 | CCOC(=O)c1c(C(=O)c2cn(C)c3ccc(Br)cc23)c(-c2cn(C)c3ccc(Br)cc23)n(NC(=O)OC(C)(C)C)c1C | 89.1% [100 µM] | 69.2% [100 µM] | 71.8% [100 µM] | 92.3% [100 µM] | 105% [100 µM] | 54.8% [100 µM] | 70.7% [100 µM] | 88.5% [100 µM] | 46.8% [100 µM] | 85.4% [100 µM] | 58.8% [100 µM] | 39.2% [100 µM] | 96.5% [100 µM] | 91.8% [100 µM] | 54% [100 µM] | 111% [100 µM] | 89.4% [100 µM] | 
14 | CCCNC(=O)Nc1ccc2cc3ccc(NC(=O)NCCC)cc3nc2c1 | 37.2% | 76.1% | 74.5% | 90.1% | 65.2% | 95.1% | 34.4% | 70.1% | 48.4% | 96.9% | 46.6% | 82.1% | 77.4% |  | 76.3% | 98.4% | 70.9% | 62.6
15 | O=C1c2ccc3c4c5ccc(c24)C(=O)N1CCCOCCCCOCCCNCc1ccc(cc1)CNCCCOCCCCOCCCN(C3=O)C5=O | -10.9% (active) | 3.9% (active) | -29.6% (active) | -63.3% (active) | -97.8% (active) | 12.9% | -78.4% (active) | -27.2% (active) | 85.6% | 90% | -48.7% (active) | 68.7% | -95.4% (active) | -37.8% (active) | -62.9% (active) | -75% (active) |  | 
16 | COc1ccc(C2=C(Nc3ccc(C(=O)Nc4ccccc4)cc3)C(=O)N(C)C2=O)cc1 | 66.6% | 82.1% | 91.5% | 100% | 97.4% | 74.9% | 97.7% | 109% | 110% | 87% | 68.8% | 115% | 106% | 106% | 107% | 98.5% | 91.6% | 
17 | CSc1nc2ncc([N+](=O)[O-])c(=O)n2[nH]1 | 107% | 107% | 104% | 106% | 102% | 113% | 105% | 113% | 103% | 101% | 99.8% | 104% | 100% | 101% | 105% | 107% | 103% | 
18 | COC(=O)CC[C@H](C)[C@H]1CC[C@H]2[C@@H]3CC[C@@H]4CC5(CC[C@]4(C)[C@H]3CC(=O)[C@]12C)Nc1ccccc1NC5=NC(C)(C)C (stereo partly drawn) | 50% | 58.4% | 87.5% | 89.1% | 57.5% | 97% | 93.8% | 76% | 88.7% | 94.9% | 82.3% | 95.4% | 85.1% | 69.7% | 28.3% | 107% | 83% | 
